Data as given in PubChem BioAssay AID1490 (National Center for Advancing Translational Sciences (NCATS), 2009).
Values joined by “and” are separate entries in the source; they are usually repeats but may differ in a detail not shown here. Equal entries are not always repeated. About 11,000 (3.5%) of roughly 310,000 compounds were called active. Another 4% or so got no clear call; they are omitted. The call rests on the fitted dose curve; in most records, active means well fitted inhibition curve with a large enough effect; inconclusive means small, poorly fitted or top-dose-only effect, or another doubt; inactive means no such curve, though single readings can be large or run the other way. This excerpt belongs to a sample that is enriched for actives.

biological target: 4'-phosphopantetheinyl transferase ffp (Bacillus subtilis) (UniProt Q9F4F7); experiment: qHTS Assay for Inhibitors of Bacillus subtilis Sfp phosphopantetheinyl transferase (PPTase); details: Biochemical Sfp PPTase activity;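 further: the enzyme is Sfp with the accession as filed and its product quenches rhodamine fluorescence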;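 on largest response in the series, negative = inhibition: 0% = enzyme reaction without inhibitor and -100% = no enzyme wells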
Summary of the method: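 Step 1, compound plus 15 nM Sfp-PPTase, 15 min, room temperature. Step 2, add rhodamine-CoA (5 uM) and BHQ-2-YbbR (12.5 uM). Step 3, read 525/598 nm fluorescence at 0 and 30 min.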
Potency means the concentration at half of the fitted maximal effect.

Row | SMILES | largest response in the series, negative = inhibition | Potency
1 | CN(C)CC1Oc2ccccc2OC1(O)c1ccccc1 (stereo unspecified) | – | 39.8 µM (active)
2 | CN[C@@H]1C[C@H]2O[C@@](C)([C@@H]1OC)n1c3ccccc3c3c4c(c5c6ccccc6n2c5c31)C(=O)NC4 | 0.89% (inactive) and -25.9% (inactive) | –
3 | C[C@@H]1C[C@@H]2O[C@H]2/C=C\C=C\C(=O)Cc2c(Cl)c(O)cc(O)c2C(=O)O1 | – | 15.8 µM (active)
4 | CCN1C[C@]2(C)CC[C@H](O)[C@@]34[C@@H]5CC6[C@@H](OC)C[C@@](O)([C@@H]5[C@@H]6O)[C@H](C[C@@H]23)[C@H]14 | 12.6% (inactive) | –
5 | CCCCCCCCCCCCCC(=O)O[C@@H]1[C@@H](C)[C@@]2(O)[C@@H](C=C(CO)C[C@]3(O)C(=O)C(C)=C[C@@H]23)[C@@H]2C(C)(C)[C@]12OC(C)=O | 9.82% (inactive) | –
6 | C1CC[C@H]([C@@]23C[C@H](C[C@H]4CCCN[C@H]42)[C@@H]2CCCCN2C3)NC1 | 15.7% (inactive) | –
7 | C=CCN1C(=O)C2(C(C(=O)OCC)=C(N)Oc3c2c(=O)oc2ccccc32)c2ccccc21 (stereo unspecified) | -13.3% (inactive) | –
8 | COC(=O)c1ccc2[se]c(CC3CCCCC3)c(I)c2c1 | -1.34% (inactive) | –
9 | c1csc(CN2CC3(CCNCC3)C2)n1 | 12.2% (inactive) | –
10 | CCOC(=O)c1c(C)c(C(=O)N2CCC3(CC2)OCCO3)c(C)n1CC | -3.49% (inactive) | –
11 | C[C@@]12CC[C@H]3[C@@H](CC[C@]4(O)C[C@H](O)CC[C@@]34C=O)[C@]1(O)CC[C@@H]2C1=CC(=O)OC1 | 17.6% (inactive) | –
12 | c1ccc(CCCCN2CCC(c3ccccc3)CC2)cc1 | -6.46% (inactive) and 2.8% (inactive) | –
13 | Cc1cccc(-n2c(O)c(C=NC34CN5CN(CN(C5)C3)C4)c(=O)[nH]c2=O)c1 | 9.77% (inactive) | –
14 | O=C1CCc2cccc3c2N1CC3 | -2.12% (inactive) | –
15 | O=C(N/N=C/c1ccc([N+](=O)[O-])o1)c1cc([N+](=O)[O-])cc([N+](=O)[O-])c1O | -16.6% (inactive) | –
16 | Cc1ccc(-n2c(C)cc(/C=C3\C(=O)NC(=O)N(C)C3=O)c2C)cc1C | -19.1% (inactive) | –
17 | C[C@H]1CC[C@@]2(NC1)O[C@@H]1C[C@H]3[C@@H]4CC=C5C[C@@H](O)CC[C@]5(C)[C@@H]4CC[C@]3(C)[C@@H]1[C@@H]2C | 7.1% (inactive) | –
18 | CN1[C@@H]2CC[C@H]1CC(OC(=O)c1cc(Cl)cc(Cl)c1)C2 (stereo partly specified) | 10.2% (inactive) | –
19 | COc1ccc(C2CC(c3cccs3)=NN2c2nc(C)c(C(C)=O)s2)cc1OC (stereo unspecified) | – | 39.8 µM (active)
20 | CN(C)/C=C(\C=[N+](C)C)c1[nH]ncc1[N+](=O)[O-] | 0.787% (inactive) | –
21 | COc1ccc(CCn2c(O)c(C=NCCCn3ccnc3)c(=O)[nH]c2=O)cc1OC | 15.8% (inactive) | –
